Screening results (PubChem)
A selection: hits, their analogues and other compounds. The true share with any hit is near 5.8%.
PK Bst: alters activity of Bacillus stearothermophilus pyruvate kinase | 51,000 tested, 1.2% active | AID 361 | Potency, µM | purified pyruvate kinase, luminescence ATP production; ribose 5-phosphate activator present at AC10; in the data active means potency below about 11 µM; inconclusive means mostly about 12 µM to 25 µM;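 the screen sought inhibitors and activators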;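 further: potency means the concentration at half of the fitted maximal effect; scaled between full activation by ribose 5 phosphate and full inhibition by luteolin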
HEK293 cAMP ctrl: counter-screen for TSHR agonists: cAMP increase in parental HEK293; AID 938; 73,000 tested, 2.5% active; parental HEK293 CNG cAMP sensor, membrane potential fluorescence; Potency, µM (top dose mostly 57.1 µM), for inactives: at the highest dose activation, most hits filed as activators; further: potency means the concentration at half of the fitted maximal effect; % of control where 0% means no effect; nearly all actives have a fitted effect of over 55% in size
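Counterscreen for endogenous-receptor signalling: CNG-channel HEK 293 cells report cAMP rise by membrane depolarization. After 60 min dye equilibration with 100 uM RO 20-1724, compounds incubated 30 min before bottom-read fluorescence at 590 nm.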
GBA mod: modulators of human glucocerebrosidase | Potency, µM | 48,000 tested, 1.1% active | AID 360 | P04062 | purified enzyme, resorufin glucoside fluorescence (screen aimed at inhibitors), 20 min; in the data active means potency below about 15 µM; inconclusive means mostly about 16 µM to 33 µM;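 further: potency means the concentration at half of the fitted maximal effect; the screen sought inhibitors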
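Compounds titrated against 0.2 nM normal enzyme, 30 uM resorufin beta-D-glucopyranoside substrate, citrate/phosphate buffer with taurocholate and tween-20, pH 5.9. Reaction ran 20 min at room temperature; fluorescence (Ex 548/Em 600) gave AC50.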
FLuc inh: inhibitors of firefly luciferase; P08659; purified firefly luciferase, luminescence, 8 min; Potency, µM (titrated, usually from 57.1 µM), inactives show at the highest dose activity change, negative = inhibition, most hits filed as inhibitors; 72,000 tested, 2.2% active; AID 411; further: potency means the concentration at half of the fitted maximal effect; on the % scale 0 is the no-effect control and ±100 the full control effect; nearly all actives have a fitted effect of over 40% in size
Target sequence (P08659 whole entry, looked up): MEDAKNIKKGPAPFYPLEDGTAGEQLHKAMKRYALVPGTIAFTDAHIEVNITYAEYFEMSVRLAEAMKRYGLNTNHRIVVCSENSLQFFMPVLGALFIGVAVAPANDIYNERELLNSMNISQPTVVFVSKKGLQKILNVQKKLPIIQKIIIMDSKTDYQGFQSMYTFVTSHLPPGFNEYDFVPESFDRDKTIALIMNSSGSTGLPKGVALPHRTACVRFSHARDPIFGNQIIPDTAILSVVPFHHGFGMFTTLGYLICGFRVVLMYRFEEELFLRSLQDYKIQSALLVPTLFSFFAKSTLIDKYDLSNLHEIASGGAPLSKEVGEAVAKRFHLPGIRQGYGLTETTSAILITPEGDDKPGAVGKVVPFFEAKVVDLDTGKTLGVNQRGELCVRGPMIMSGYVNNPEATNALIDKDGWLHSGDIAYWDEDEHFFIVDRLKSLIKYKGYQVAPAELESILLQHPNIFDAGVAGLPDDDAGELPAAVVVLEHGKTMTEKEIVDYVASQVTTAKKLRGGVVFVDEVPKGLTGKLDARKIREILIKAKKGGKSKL
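Inhibition of light generation by firefly luciferase from ATP and luciferin was profiled with concentration-response curves per sample, ATP held at 10 uM within the enzyme's linear range. Plates were read by luminescence after an 8-minute ambient incubation.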
TSHR ag: activates the human thyroid stimulating hormone receptor; P16473; HEK293-CNG-TSHR cells (CNG channel as cAMP sensor), membrane potential dye, cAMP; Potency, µM (titrated, usually from 57.1 µM), without a hit: at the highest dose activation, most hits filed as activators; 73,000 tested, 0.48% active; AID 926; active means well fitted activation curve with a large enough effect in the main read-out, with a control signal flat, not every such curve was filed as active; inconclusive means small, poorly fitted or top-dose-only effect, or a change in a side signal; inactive means no such curve, though single readings can be large or run the other way; % of control where 0% means no effect;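 further: the control signal comes from parental cells without the receptor; potency means the concentration at half of the fitted maximal effect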
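cAMP rise detected as CNG-channel membrane depolarization by fluorescent dye (emission 590 nm), 30 min after compound, following 60 min dye loading containing 100 uM RO 20-1724 at room temperature. Cells: TSHR/CNG HEK 293, with parental CNG HEK 293 as control.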
HEK293 cAMP cnt: counter-screen for TSH receptor agonists: cAMP in parental HEK293 cells; activity change, negative = inhibition, % at 32.9 µM; 150 tested, under 10 active; shares compounds with TSHR ag; parental HEK293 CNG biosensor, cAMP membrane potential fluorescence
Numbers without * were called inactive; i = inactive; ? = inconclusive; · = no result given; [ ] = another dose, or the depositor's remark. Unless noted, the call rests on the fitted dose curve; in most records, active means well fitted curve in the direction sought with a large enough effect; inconclusive means small, poorly fitted or top-dose-only effect, or another doubt; inactive means no such curve, though single readings can be large; an effect the other way counts as inactive or inconclusive.

SMILES	PK Bst	HEK293 cAMP ctrl	GBA mod	FLuc inh	TSHR ag	HEK293 cAMP cnt
O=C1C=C(NCc2ccccc2)C2(CCCCC2)O1	·	22%[11.4 µM]	·	0%	·	17[25.6 µM]
C[C@@]12C[C@H](O)[C@@H]3[C@H](CCC4=CC(=O)CC[C@]43C)[C@H]1CC[C@@H]2c1csc(N)n1	·	11%[11.4 µM]	·	2%[11.4 µM]	-1%[11.4 µM]	·
CC1CCc2c(sc3nc(C4CC4)nc(SCC(=O)NCc4ccco4)c23)C1 (stereo not given)	·	7%	>77	-16%	3%	·
Cc1cc(Cl)c(S(=O)(=O)Nc2ccc3c(c2)OCO3)cc1OCC(N)=O	>57	20%	>77	2%	13µM*	-8
Cc1ccc(S(=O)(=O)N2CCC(C(=O)NCCCN3CCCCCC3)CC2)cc1	10*	-1%	>77	-1%	4µM*	-4
CCOC(=O)N1CCC(NC(=O)c2ccc(CNS(=O)(=O)c3ccc(F)cc3)cc2)CC1	>57	9%	>77	1%	25µM*	8
O=C(c1cc(-c2cccs2)on1)N1CCCc2ccccc21	·	?	·	-15%	?	?
O=C(O)c1cc(-c2ccc(-c3ccc(-c4cc(C(=O)O)c5cc(Cl)ccc5n4)cc3)cc2)nc2ccc(Cl)cc12	·	-14%[11.4 µM]	·	2%[11.4 µM]	-6%[11.4 µM]	·
COc1ccc(N2CCN(C(=O)c3sc4nc(-c5ccc(F)cc5)cn4c3C)CC2)cc1	·	0%	·	2%	1%	·
CCc1c2c(nc3ccccc13)OC(C)C2 (stereo not given)	·	9%	·	·	25%	·
c1ccc(-c2nc(-c3ccncc3)no2)cc1	i	5%	·	-24%	2%	·
CCOc1ccc(N(C(C)C(=O)Nc2ccc(OC)cc2)S(C)(=O)=O)cc1 (stereo not given)	·	-3%[11.4 µM]	·	3%	4%[11.4 µM]	-4[25.6 µM]
Cn1c(=O)[nH]c(=O)c2c1nc(N1CCCCCC1)n2CCCSc1nc2ccccc2o1	>57	-3%	>77	0%	4%	13[25.6 µM]
Cc1occc1-c1nnc(SCC(=O)NCc2ccco2)n1CC(C)C	>57	12%	·	2%	20µM*	-10
COc1cc(C(=O)NCCC2=CCCCC2)cc(OC)c1OC	·	15%[11.4 µM]	·	1%	9%[11.4 µM]	·
O=C(O)CCC(=O)N(Cc1cccnc1)Cc1cccc(F)c1	>57	10%	>77	5%	0%	·
Nc1cc(CN2C(=O)c3ccccc3C2=O)cc(Cl)c1O	>57	-2%	>77	1%	2%	5[25.6 µM]
Cc1cccc(OCC(=O)OCC(=O)c2c(N)n(C)c(=O)n(C)c2=O)c1	>57	0%	>77	-7%	13µM*	4
C[C@@H]1CCCN(C[C@@H](O)CN2CCCc3ccccc32)C1	·	20%[11.4 µM]	·	5%[11.4 µM]	8%[11.4 µM]	·
CC(C)C(=O)C(C)(C)CCc1ccccn1	·	6%[11.4 µM]	·	1%[11.4 µM]	-1%[11.4 µM]	·
COC(=O)c1cn(NC(=O)c2ccncc2)c(=O)c2ccccc12	>57	7%	>77	0%	1%	·
Oc1ccccc1-c1cc(C(F)(F)C(F)F)nc(-c2ccccc2)n1	>57	?	·	2%	?	3
CN(C)c1ncc2nc(-c3ccc(Cl)cc3)c(=O)n(C[C@H]3CCCO3)c2n1	·	15%	·	1%[11.4 µM]	-2%	·
Cc1ccc(OCc2nc(C#N)c(NCCCn3ccnc3)o2)cc1	>57	19%	·	1%	1%[11.4 µM]	·
COc1ccc(CNc2nc(SC)n[nH]2)cc1OC	>57	7%	>77	2%	4%	4[25.6 µM]
SMILES	PK Bst	HEK293 cAMP ctrl	GBA mod	FLuc inh	TSHR ag	HEK293 cAMP cnt
COc1ccc(-c2cc(C(F)(F)F)nc(SCCC(=O)N3CCOCC3)n2)cc1	>57	23%	>77	0%	20µM*	13
CC(=O)Nc1ccc(S(=O)(=O)N(C)c2ccccc2)cc1	·	1%	·	1%	0.79µM*	5
COc1ccc(Oc2ccc(S(=O)(=O)N3CCCCC3)cc2S(=O)(=O)N2CCCCC2)cc1	·	?	·	1%	?	·
Cc1noc(/C=C/c2ccco2)c1S(=O)(=O)N1CCC(C(=O)NCc2ccco2)CC1	>57	12%	>77	-1%	32µM*	18
Cc1nn(C)c(C)c1S(=O)(=O)N(CC(=O)Nc1ccccn1)c1ccc(C(C)C)cc1	·	17%	·	1%	10µM*	-9
Oc1ccccc1Cn1c(-c2ccccc2O)nc2ccccc21	>57	-13%	·	1%	10µM*	-15
O=c1cc(N2CCOCC2)oc2c(-c3ccccc3)cccc12	·	15%	·	1%	·	·
